In the library only some 19% were active in any assay of this set; here they are far more common.
Pf growth 48h – inhibits P. falciparum growth in the first generation, 48 h | P. falciparum luciferase growth in erythrocytes, 48 h | Potency, µM (highest dose often 28.7 µM), hits mostly inhibitors | 310,000 tested, 5.9% active | AID 504832
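Growth was read as firefly luciferase luminescence after a 48 h, 37 C, 5% CO2 exposure of compounds to reporter-bearing P. falciparum cultures (0.1% parasitemia, 2% hematocrit final) in Albumax-supplemented RPMI 1640.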
Pf growth 96h – P. falciparum growth inhibition at 96 hours; P. falciparum luciferase reporter growth, 96 h; Potency, µM (doses to about 28.7 µM), hits mostly inhibitors; 320,000 tested, 6.9% active; AID 504834
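Readout is luminescence from an integrated firefly luciferase in P. falciparum. Red cells, 2% hematocrit and 0.05% parasitemia final, were cultured with compound through two parasite generations (96 hours) at 37 C, 5% CO2.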
Shiga toxin inh – inhibitors of Shiga toxin in Vero cells; Vero cells, Shiga toxin protein synthesis inhibition reporter; inhibition, % at 38.7 µM; 290,000 tested, 9.2% active; in the data active = inhibition mostly above about 28%, no sharp cut-off; inactive = mostly below about 43%
Cycloheximide cs – affects cycloheximide protein synthesis inhibition readout, counter-screen | cell reporter, cycloheximide protein synthesis inhibition counterscreen | max response, % | 300,000 tested, 12% active | AID 2314; in the data active = max response mostly above about 13%, no sharp cut-off; inactive = mostly below about 14%; note: read at 38.3 µM for the half of the compounds with a filed dose
AMA1 RON2 block – inhibitors of Plasmodium falciparum AMA1-RON2 interaction; AlphaScreen AMA1-biotinylated RON2 peptide binding; Potency, µM (highest dose often 58.2 µM), most hits filed as inhibitors; 360,000 tested, 0.2% active; AID 720542; note: nearly all actives have a fitted effect of over 45% in size
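AMA1 (3D7) with his tag at 25 nM final met compounds first, then biotinylated RON2 peptide at 25 nM; detection used donor plus acceptor beads, 10 µg/mL apiece, read by AlphaScreen after 30 min at room temperature.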
SARS PLP yeast – blocks SARS-CoV papain-like protease in a yeast assay | S. cerevisiae expressing SARS-CoV PLpro, growth rescue | Potency, µM (doses to about 32.9 µM), hits mostly activators | 330,000 tested, 0.19% active | AID 485353; calls by dose curve; note: nearly all actives have a fitted effect of over 55% in size
Hits are given with their value; [ ] = remark or other dose. Unless noted, calls come from the whole dose curve; as a rule, active = well fitted curve in the direction sought with a large enough effect; inconclusive = small, poorly fitted or top-dose-only effect, or another doubt; inactive = no such curve, though single readings can be large; an effect the other way counts as inactive or inconclusive.

Screening CC(=O)Nc1ccc(-c2csc(-c3cccnc3)n2)cc1 returned Pf growth 48h inactive, Pf growth 96h inactive, Shiga toxin inh 110.9, Cycloheximide cs 72.5, AMA1 RON2 block inactive and SARS PLP yeast inactive.
For CCOc1ccc(N(C(C)C(=O)N2CCOCC2)S(C)(=O)=O)cc1 (configuration not stated) the results were Pf growth 48h inactive, Pf growth 96h inactive, Shiga toxin inh inactive, Cycloheximide cs inactive, AMA1 RON2 block inactive and SARS PLP yeast inactive.
For CC(=O)N1CCN(S(=O)(=O)c2cccc(C(=O)Nc3nc4ccccc4[nH]3)c2)CC1 the results were Pf growth 48h inconclusive, Pf growth 96h 1.9µM, Shiga toxin inh inactive, Cycloheximide cs inactive, AMA1 RON2 block inactive and SARS PLP yeast inactive.
Screening CCCCCCCC#Cc1ccccc1/C=N/S(=O)c1ccc(C)cc1 (configuration not stated) returned Pf growth 48h inactive, Pf growth 96h inactive, Shiga toxin inh inactive, Cycloheximide cs inactive, AMA1 RON2 block inactive and SARS PLP yeast inactive.
For O=C(NNC(=O)c1ccc(O)cc1O)c1ccc(Cl)cc1 the results were Pf growth 48h inactive, Pf growth 96h inconclusive, Shiga toxin inh inactive, Cycloheximide cs inactive, AMA1 RON2 block inactive and SARS PLP yeast inactive.
Screening NC1CCN(c2cccc(Cl)n2)CC1 returned Pf growth 48h inactive and Pf growth 96h inactive.
Cc1cc2c(s1)c1cnn(Cc3ccc(F)c(F)c3F)c(=O)c1n2C was read as Shiga toxin inh inactive and Cycloheximide cs inactive.
For COc1cc(NC(=O)c2cc3ccccc3o2)ccc1NC(=O)c1ccco1 the results were Pf growth 48h inactive, Pf growth 96h inactive, Shiga toxin inh inactive, Cycloheximide cs inactive, AMA1 RON2 block inactive and SARS PLP yeast inactive.
For COc1cccc(-c2ccc(NC(=O)C3CCCN(Cc4nccn4C)C3)cc2)c1 (configuration not stated) the results were Pf growth 48h inconclusive, Pf growth 96h 13µM, Shiga toxin inh 35, Cycloheximide cs 22, AMA1 RON2 block inactive and SARS PLP yeast inactive.
For O=C(NCCc1ccccc1)C(=O)NCC1OCCN1S(=O)(=O)c1ccc(Cl)cc1 (configuration not stated) the results were Pf growth 48h inactive, Pf growth 96h inactive, Shiga toxin inh inactive, Cycloheximide cs inactive, AMA1 RON2 block inactive and SARS PLP yeast inactive.
CN(C)S(=O)(=O)c1cccc(NC(=O)CSc2cccc3cccnc23)c1 was read as Pf growth 48h 12µM, Pf growth 96h 7.4µM, Shiga toxin inh inactive, Cycloheximide cs inactive, AMA1 RON2 block inactive and SARS PLP yeast inactive.
`N#Cc1c(Cl)nsc1NN` gave Pf growth 48h inactive, Pf growth 96h inactive, Shiga toxin inh 70, Cycloheximide cs 29, AMA1 RON2 block inactive and SARS PLP yeast inactive.
`CN(C)NC(=S)NC1CC2CCC1C2` (configuration not stated) gave Pf growth 48h inactive, Pf growth 96h inactive, Shiga toxin inh inactive, Cycloheximide cs inactive, AMA1 RON2 block inactive and SARS PLP yeast inactive.
Cc1cnc(C(=O)OCC(=O)Nc2ccc(OCc3ccccc3)cc2)cn1 was read as Pf growth 48h inactive, Pf growth 96h inactive, AMA1 RON2 block inactive and SARS PLP yeast inactive.
Cc1nc(-c2ccc(NC(=O)c3ccccc3Br)cc2)cs1 was read as Pf growth 48h inactive, Pf growth 96h inactive, Shiga toxin inh 57, Cycloheximide cs 55, AMA1 RON2 block inactive and SARS PLP yeast inactive.
For Cc1cc(C)c(NC(=O)CSc2nncn2-c2cccnc2)c(C)c1 the results were Pf growth 48h inactive, Pf growth 96h 11.7µM, Shiga toxin inh inactive, Cycloheximide cs inactive, AMA1 RON2 block inactive and SARS PLP yeast inactive.
For Cc1cc(=O)c(C(=O)Nc2cccc(C(=O)NC3CC3)c2)nn1-c1ccccc1 the results were AMA1 RON2 block inactive.
For O=C(NC(=O)c1ccccc1)Nc1ccc(-c2cnco2)cc1 the results were Pf growth 48h inactive, Pf growth 96h inactive, Shiga toxin inh 63, Cycloheximide cs 32, AMA1 RON2 block inactive and SARS PLP yeast inactive.
COc1ccc2cc(/C(C)=N/NC(=S)Nc3cc(S(=O)(=O)N4CCOCC4)ccc3N3CCOCC3)ccc2c1 was read as Pf growth 48h 1.47µM, Pf growth 96h inconclusive, Shiga toxin inh inactive, Cycloheximide cs 20.5 and SARS PLP yeast inactive.
`CC(C)(C)c1ccc(S(=O)(=O)N2CCN(C(=O)C3=COCCO3)CC2)cc1` gave Pf growth 48h inconclusive, Pf growth 96h 13.1µM, AMA1 RON2 block inactive and SARS PLP yeast inactive.
Screening CCOC(=O)c1cccc(-n2c(C)nc3ccccc3c2=O)c1 returned Pf growth 48h inactive, Pf growth 96h 9.3µM, Shiga toxin inh inactive, Cycloheximide cs inactive, AMA1 RON2 block inactive and SARS PLP yeast inactive.
For Cn1cccc1C(=O)NC(=O)COC(=O)C12CC3CC(CC(O)(C3)C1)C2 the results were Pf growth 96h inactive, Shiga toxin inh 53.4, Cycloheximide cs 43.1, AMA1 RON2 block inactive and SARS PLP yeast inactive.
Screening COc1ccc(S(=O)(=O)NCC(=O)NCCc2ccc(OC)c(OC)c2)cc1 returned AMA1 RON2 block inactive.
CSCC[C@H](NC(=O)[C@@H]1CSC2c3ccccc3C(=O)N21)C(=O)NC1CCCC1 (some centres not stated) was read as Pf growth 48h inconclusive, Pf growth 96h inconclusive, Shiga toxin inh inactive, Cycloheximide cs inactive, AMA1 RON2 block inactive and SARS PLP yeast inactive.
`Oc1ccc(/C=N/Nc2nccnc2Cl)c(O)c1` gave Pf growth 96h inconclusive, Shiga toxin inh 124, Cycloheximide cs 49, AMA1 RON2 block inactive and SARS PLP yeast 3.2µM.
CCCCc1ccc(NC(=S)N2CCCC2)cc1 was read as Pf growth 48h inactive, Pf growth 96h inconclusive, Shiga toxin inh 69, Cycloheximide cs 48, AMA1 RON2 block inactive and SARS PLP yeast inactive.
For C/C(=N\Nc1nc(-c2ccccn2)nc2ccccc12)c1ccc(F)cc1 the results were Pf growth 48h inconclusive, Pf growth 96h inactive, Shiga toxin inh inactive, Cycloheximide cs inactive, AMA1 RON2 block inactive and SARS PLP yeast inactive.
Screening CN(C)C(CNc1ccc(S(C)(=O)=O)cc1[N+](=O)[O-])c1ccccc1 (configuration not stated) returned Pf growth 48h inactive, Pf growth 96h inactive, Shiga toxin inh inactive, Cycloheximide cs inactive, AMA1 RON2 block inactive and SARS PLP yeast inactive.
Screening C=CCNC1=C(Cl)C(=O)c2ccccc2C1=O returned Pf growth 48h 2.9µM, Pf growth 96h inactive, Shiga toxin inh active, Cycloheximide cs inactive, AMA1 RON2 block 18µM and SARS PLP yeast inactive.
`CCOc1ncccc1C(=O)Nc1cc(S(=O)(=O)N2CCCCC2)ccc1Cl` gave Pf growth 48h inconclusive, Pf growth 96h 0.83µM, AMA1 RON2 block inactive and SARS PLP yeast inactive.
`CC1(C)[C@H]2CC=C(CN3CCC(N4CCC(C(=O)N5CCCC5)CC4)CC3)[C@@H]1C2` gave Pf growth 48h inconclusive, Pf growth 96h inactive, Shiga toxin inh inactive, Cycloheximide cs inactive, AMA1 RON2 block inactive and SARS PLP yeast inactive.

Compound activity as filed in PubChem.
